Consider 40 compounds from PubChem BioAssay (Tox21).

A number with no mark means an inactive call. Calls of active or inactive are those of the source. The call rests on the fitted dose curve; in most records, active means well fitted curve in the direction sought with a large enough effect in the repeat runs; inconclusive means weak or mixed curves; inactive means flat fitted curve, though single readings scatter.
On the % scale 0 is the no-effect control and ±100 the full control effect.

The nature of the assay: qHTS assay to test for compound auto fluorescence at 460 nm (blue) in HepG2 cells (AID 720687). The note with it: autofluorescence 405/460 nm, 1 h; series mostly up to 91.3 µM; fluorescence, % of fluorescent control: at the top concentration. An excerpt:
U.S. Tox21 Program National Center for Advancing Translational Sciences [NCATS] NIH Chemical Genomics Center [NCGC] U.S. Environmental Protection Agency [EPA] National Institutes of Environmental Health Sciences [NIEHS] National Toxicology Program [NTP] U.S. Food and Drug Administration [FDA] Tox21 Assay Overview: Compound auto fluorescence often interferes with screening of the compound library against various biological targets and signaling pathways. Some of these compounds may have fluorophoric properties. Such properties may interfere with the assay outputs resulting in false positives and/or negatives. To decrease such complications and ensure the compound activities are relevant in terms of biological response, the Tox21 10K compound library was screened for auto fluorescence. From the fluorophores used as reporter signals in our screening assays, the auto fluorescence equivalencies of compounds against three fluorophores have been evaluated: Triamterene, Fluorescein and Rose Bengal sodium for blue, green and red fluorescence, respectively. The fluorescence intensities were measured using Excitation/Emission wavelengths at 405/460nm, 485/535nm and 540/590nm for blue, green and red labels, respectively. This assay includes the blue fluorescence data.
Tox21 Assay Protocol Summary: 2,000 HepG2 cells in 5 uL of culture medium (MEM containing 10% FBS) per well were dispensed into black wall/clear bottom 1536-well plates using a Multidrop Combi Dispenser (ThermoFisher Scientific, Waltham, MA). The assay plates were incubated overnight at 37 C to allow cell attachment to the well bottom, followed by the transfer of 23 nL compound or DMSO vehicle by a pintool work station (Kalypsys , San Diego, CA). After the assay plates were incubated for 1 hr at 37 C and 5% CO2, fluorescence intensities in the assay plates were measured by an Envision (PerkinElmer, Shelton, CT) plate reader using three labels for measuring blue, green and red fluorescence at […] 460, 535 and 590 nm respectively.
(In general: Quantitative high-throughput screening tests each substance at several concentrations.)
With `ClC(Cl)(Cl)c1ccc(C(Cl)(Cl)Cl)cc1`, the “fluorescence, % of fluorescent control” value was -0.0248%.

With `CC(C(=O)O)c1ccc(-c2ccccc2)c(F)c1` (stereo not given), the Potency entry is “inactive”. Regarding `COC(=O)C(C)=O`, the “fluorescence, % of fluorescent control” value is -0.0192%. Still for that read-out and setting: to `CCCCCc1ccc(N)cc1` belongs 0.0915%. As to `Cc1ccc(C(=O)C(C)CN2CCCCC2)cc1` (stereo not given), the Potency entry is “inactive”. Turning to `CCCCOC(=O)/C=C\C(=O)OCCCC`, the “fluorescence, % of fluorescent control” value was -0.156% [at 95.7 µM]. The same measure, in the same setting: to `OCC1CC2CC1C1CCC(CO)C21` (stereo not given) belongs -0.126%. For `CCCC(=O)OCC`, the “fluorescence, % of fluorescent control” value is -0.154%. Consider `Cc1ccc(C)o1`, for which the “fluorescence, % of fluorescent control” value is 0.0078%.

Take `O=C(c1ccccc1)c1ccc2n1CCC2C(=O)O` (stereo not given): the Potency result was “inactive”.

Take `CC(=O)c1c(C)c([N+](=O)[O-])c(C(C)(C)C)c([N+](=O)[O-])c1C`: the “fluorescence, % of fluorescent control” value is -0.0505%. The same measure, in the same setting: to `CCN(CC)CCNC(C(=O)OCCC(C)C)c1ccccc1` (stereo not given) belongs -0.13% [at 46 µM]; to `C1=Cc2ccccc2C1`, 0.179%. For the compound `CNCC[C@@H](Oc1ccccc1C)c1ccccc1`, the “fluorescence, % of fluorescent control” value was 0.0054% [at 46 µM]. The same measure, in the same setting: with `CCCCCCCCC(CO)CCCCCC` (stereo not given) the figure was -0.0363%; with `NCCCN(CCO)CCO`, 0.0842%. On the same count and under the same terms, to `CCOC(=O)CC(=O)c1cc(F)c(Cl)nc1Cl` belongs 0.02% [at 95.7 µM]; to `Oc1ccc2c(c1)OCO2`, -0.119%.

Regarding `CCCCCOC(=O)c1ccc(O)cc1`, the “fluorescence, % of fluorescent control” value is -0.0931% [at 95.7 µM].

With `C=C(C)C(=O)OC(C)C`, the “fluorescence, % of fluorescent control” value is 0.226%. Turning to `NCCCOCCOCCOCCCN`, the “fluorescence, % of fluorescent control” value was 0.248%. The same measure, in the same setting: to `CCCc1ccccc1` belongs 0.0772%; to `CC(=O)[C@@]1(O)CC[C@H]2[C@@H]3C[C@H](C)C4=CC(=O)CC[C@]4(C)[C@H]3CC[C@@]21C`, 0.193% [at 46 µM]. Same read-out and setting: to `CCCCC(CC)COCCCN` (stereo not given) belongs -0.0213%.

Regarding `SC1CCCC1`, the “fluorescence, % of fluorescent control” value is 0.101%. For the compound `CCCCCCc1ccc(N)cc1`, the “fluorescence, % of fluorescent control” value is -0.0091%. As to `CN(C)CC[C@@H](c1ccc(Br)cc1)c1ccccn1`, the “fluorescence, % of fluorescent control” value was 0.0368% [at 46 µM]. Regarding `CC(C)(C)C(=O)OCOP(=O)(COCCn1cnc2c(N)ncnc21)OCOC(=O)C(C)(C)C`, the “fluorescence, % of fluorescent control” value was -0.0159% [at 46 µM]. With `CN(c1nccc(=O)[nH]1)C1CCN(c2nc3ccccc3n2Cc2ccc(F)cc2)CC1`, the “fluorescence, % of fluorescent control” value is -0.0324% [at 46 µM]. Still for that read-out and setting: to `CC(=O)CC(=O)c1ccccc1` belongs -0.0016%; to `CCCOc1ccc2nc(NC(=O)OC)[nH]c2c1`, 0.0198% [at 46 µM]; to `O=CNc1ccccc1`, -0.0386%. With `CC[C@H](C)[C@@H](C(=O)O)n1sc2ccccc2c1=O`, the “fluorescence, % of fluorescent control” value was 0.0114%. Consider `CCCCCCCCCCCCCCCC(=O)OC/C=C(C)/C=C/C=C(C)/C=C/C1=C(C)CCCC1(C)C`, for which the Potency result was “inactive”. For `CCCCCCCCCCCCC(=O)O`, the “fluorescence, % of fluorescent control” value is 0.0346%. The same measure, in the same setting: to `Cc1cc(C)c(S(=O)(=O)O)cc1N=Nc1cc(S(=O)(=O)O)c2ccccc2c1O` belongs -0.721%; to `O=C(NN1CCCC1)NS(=O)(=O)c1ccc(Cl)cc1`, -0.0757% [at 46 µM]. For the compound `COc1ccc(OC)c(OC)c1`, the “fluorescence, % of fluorescent control” value is -0.293%. Regarding `O=C(NS(=O)(=O)/C=C/c1cccs1)c1ccc(F)cc1Br`, the “fluorescence, % of fluorescent control” value is -0.157%. `O=C(O)COC(=O)Cc1ccccc1Nc1c(Cl)cccc1Cl`: the fluorescence, % of fluorescent control was 0.0219% [at 18.6 µM].
